In the library only some 3.6% were active in any assay of this set; here they are far more common.
mHTT-CaM PPI inh = mHTT-calmodulin interaction abrogation; P42858; 190,000 compounds, 3.6% hits; AlphaScreen His-mHTT/GST-CaM binding, luminescence; inhibition, % at 15 µM; AID 1671202
Pf apPOL block = Pf-apPOL DNA polymerase inhibition. Recombinant Pf-apPOL, molecular beacon fluorescence, 1.5 h. inhibition, % at 10 µM. 210,000 compounds, 0.25% hits. AID 1794808
Numbers stand for hits. Rule as the data show it: active = inhibition above about 50%; inactive = the rest.

`O=C(NCC(O)Cc1ccccc1)C1CC=CCC1` (stereo not drawn) gave mHTT-CaM PPI inh inactive and Pf apPOL block inactive.
For COc1ccc(CN2COc3ccc4c(c3C2)OC(=Cc2ccco2)C4=O)cc1 the results were mHTT-CaM PPI inh 51 and Pf apPOL block inactive.
`COc1ccccc1C1CC(c2ccc(F)cc2)=NN1C(=O)CN1CCCCC1` (stereo not drawn) gave mHTT-CaM PPI inh 100 and Pf apPOL block inactive.
`Cc1cc2ccccc2n1CCNC(=O)C(C)(C)Oc1ccc(Cl)cc1` gave mHTT-CaM PPI inh 60 and Pf apPOL block inactive.
O=C(/C=C1\NCCN\C1=C/C(=O)c1ccc(Cl)cc1)c1ccc(Cl)cc1 was read as mHTT-CaM PPI inh inactive and Pf apPOL block inactive.
For C=CSc1sc(Cl)c(N2CCOCC2)c1[N+](=O)[O-] the results were mHTT-CaM PPI inh inactive and Pf apPOL block inactive.
For O=C(CSCc1ccccc1)Nc1cccc(-c2cn3cccnc3n2)c1 the results were mHTT-CaM PPI inh 52 and Pf apPOL block inactive.
For OC(CNCCc1ccccc1)Cn1c2ccc(Br)cc2c2cc(Br)ccc21 (stereo not drawn) the results were mHTT-CaM PPI inh 100.
O=C1/C(=C/c2ccc([N+](=O)[O-])cc2)C=C(c2ccccc2)N1c1ccc(O)cc1 was read as mHTT-CaM PPI inh 59 and Pf apPOL block inactive.
Screening Cc1ccc(-c2coc(-c3ccc(N)cc3)n2)c(C)c1 returned mHTT-CaM PPI inh 59.2 and Pf apPOL block inactive.
Screening CCCC(=O)N1CCc2c(c(C(=O)NCc3ccccc3)nn2C)C1 returned mHTT-CaM PPI inh inactive and Pf apPOL block inactive.
For COc1cccc(OCc2nc(C(=O)N3CCN(C)CC3)cs2)c1 the results were mHTT-CaM PPI inh inactive and Pf apPOL block inactive.
Screening COc1ccc(Cl)cc1C(=O)N1CCc2c(nc3cc(-c4ccccc4)[nH]n3c2=O)C1 returned mHTT-CaM PPI inh inactive and Pf apPOL block inactive.
For Cc1nc(NC(=O)c2ccc(-n3ccnc3)nn2)sc1C the results were mHTT-CaM PPI inh 90 and Pf apPOL block inactive.
`Cc1cc(-c2nc(-c3ccnn3S(=O)(=O)c3cccc(C(F)(F)F)c3)cs2)no1` gave Pf apPOL block inactive.
For Cc1cccc(C(=O)N2CCc3c(c(C(=O)NCc4ccc(Cl)cc4)nn3C)C2)c1 the results were mHTT-CaM PPI inh 91.2 and Pf apPOL block inactive.
O=C1NC(=O)/C(=C\c2cc(Br)c(Sc3ccc(Cl)cc3)o2)N1 was read as mHTT-CaM PPI inh inactive and Pf apPOL block inactive.
O=C(Nc1ccc(Nc2ccc(-n3cccn3)nn2)cc1)c1ncccn1 was read as mHTT-CaM PPI inh 91 and Pf apPOL block inactive.
Screening Cc1ccc2[nH]cc(CCN3CC(C(=O)NCCC(C)C)CC3=O)c2c1 (stereo not drawn) returned mHTT-CaM PPI inh inactive and Pf apPOL block inactive.
`CC1C(=O)C(C)C(c2ccc(N(C)C)cc2)NC1c1ccc(N(C)C)cc1` (stereo not drawn) gave mHTT-CaM PPI inh 77.0 and Pf apPOL block inactive.
`Oc1cccc(Nc2nc(-c3ccccc3)cs2)c1` gave mHTT-CaM PPI inh inactive and Pf apPOL block inactive.
COc1ccccc1NC(=O)C1CCN(c2cncnc2N2CCOCC2)CC1 was read as mHTT-CaM PPI inh inactive and Pf apPOL block inactive.
`COc1ccc(OC)c(NC(=O)CN(c2ccc([N+](=O)[O-])cc2)S(=O)(=O)c2ccccc2)c1` gave mHTT-CaM PPI inh inactive and Pf apPOL block inactive.
Cc1ccccc1C(=O)Nc1ccc(-c2nc3ccccc3s2)c(O)c1 was read as mHTT-CaM PPI inh inactive and Pf apPOL block inactive.
`CN(CC(O)COCc1ccccc1)C1CCCCC1` (stereo not drawn) gave mHTT-CaM PPI inh inactive and Pf apPOL block inactive.
Screening Cc1cccc(NC(c2ccccc2F)c2ccc3cccnc3c2O)n1 (stereo not drawn) returned mHTT-CaM PPI inh 99 and Pf apPOL block inactive.
Clc1ccc(-c2cnc3n2CCC3)cc1Cl was read as mHTT-CaM PPI inh 89 and Pf apPOL block inactive.
`O=C(O)c1ccccc1Nc1cc(N2CCOCC2)c2noc3c2c1C(=O)c1ccccc1-3` gave mHTT-CaM PPI inh inactive and Pf apPOL block inactive.
CCCCN(C)CCCNC(=O)CC(C(=O)N1CCc2ccccc21)n1ccnc1 (stereo not drawn) was read as mHTT-CaM PPI inh inactive and Pf apPOL block inactive.
For Cc1cccc(CNC(=O)c2nn(C)c3c2CN(C(=O)CC2CCCC2)CC3)c1 the results were mHTT-CaM PPI inh 55 and Pf apPOL block inactive.
Screening COc1ccc(-c2c(C)oc3c4c(ccc3c2=O)OCN(CC2CCCO2)C4)cc1 (stereo not drawn) returned mHTT-CaM PPI inh inactive and Pf apPOL block inactive.
For O=C(c1ccco1)N1CCc2c(c(CO)nn2Cc2ccccc2)C1 the results were mHTT-CaM PPI inh inactive and Pf apPOL block inactive.
Screening O=[N+]([O-])c1ccc(S(=O)(=O)N2CCN(c3ccc(F)cc3)CC2)cc1 returned mHTT-CaM PPI inh inactive and Pf apPOL block inactive.
Screening COc1ccccc1Nc1nc(-c2sc(C)nc2C)cs1 returned mHTT-CaM PPI inh inactive and Pf apPOL block inactive.
For O=C(NCc1cccnc1)C1CCN(c2cnn(Cc3ccccc3)c(=O)c2)CC1 the results were mHTT-CaM PPI inh inactive and Pf apPOL block inactive.
For COc1ccc(/C=N/OC(=O)Nc2ccc(Cl)cc2)cc1 the results were mHTT-CaM PPI inh inactive and Pf apPOL block inactive.
`O=C1C2=C(Nc3ccccc3SC2c2ccco2)c2ccccc21` (stereo not drawn) gave mHTT-CaM PPI inh 69 and Pf apPOL block inactive.
Screening N#Cc1ccccc1NC(=O)CSCCSCC(=O)Nc1ccccc1C#N returned Pf apPOL block inactive.
For Cc1[nH][nH]c(=O)c1C(c1ccc(OCc2ccc(Br)cc2)cc1)c1c(C)[nH][nH]c1=O the results were mHTT-CaM PPI inh 52 and Pf apPOL block inactive.
Cc1cccc(NS(=O)(=O)c2cc3c(s2)CCN(C(=O)C2CC2)C3)c1C was read as mHTT-CaM PPI inh inactive and Pf apPOL block inactive.
`CC1=NN(c2ccc(S(N)(=O)=O)cc2)C(=O)/C1=C/c1ccc(O)cc1` gave mHTT-CaM PPI inh inactive and Pf apPOL block inactive.
CN(C)Cc1c(O)ccc2c1OC(=Cc1c(Cl)cccc1Cl)C2=O was read as mHTT-CaM PPI inh inactive and Pf apPOL block inactive.
`CCN(CC)CCCNC(=O)c1noc2c1CCCC2` gave mHTT-CaM PPI inh inactive and Pf apPOL block inactive.
For Nc1ccccc1N=Cc1cc(Br)cc(Cl)c1O the results were mHTT-CaM PPI inh 66.0 and Pf apPOL block inactive.
Clc1cccc(C2Oc3ccccc3C3CC(c4ccccc4)=NN32)c1 (stereo not drawn) was read as mHTT-CaM PPI inh inactive.
`Cc1cc(O)c(CN2CCN(C)CC2)c2c1C(=O)C(=Cc1cc3ccccc3o1)O2` gave mHTT-CaM PPI inh inactive and Pf apPOL block inactive.
For O=[N+]([O-])c1ccc(-c2nnn(CNc3ccccc3)n2)cc1 the results were mHTT-CaM PPI inh 53.0 and Pf apPOL block inactive.
For CC1CN=C2C=C(N3CCN(C(=O)Nc4ccccc4C(F)(F)F)CC3)N=CN21 (stereo not drawn) the results were mHTT-CaM PPI inh inactive and Pf apPOL block inactive.
`Cc1c(C)n(CC(O)CN2CCN(Cc3ccccc3)CC2)c2ccccc12` (stereo not drawn) gave mHTT-CaM PPI inh inactive and Pf apPOL block inactive.
COC(=O)C1=C(N)C(=O)N(CCc2ccc(OC)c(OC)c2)C1 was read as mHTT-CaM PPI inh inactive and Pf apPOL block inactive.
For COc1ccc(CN(CCC(c2ccccc2OC)C2CCOC(C)(C)C2)C(C)=O)cc1 (stereo not drawn) the results were mHTT-CaM PPI inh inactive and Pf apPOL block inactive.
`Cc1[nH]c(=O)c(C#N)c(C)c1CSCc1ccco1` gave mHTT-CaM PPI inh inactive.
